# Most compounds without a hit are left out; they make up all but 3% or so of the library.
# MITF TRPM1 HTS = MITF TRPM1 promoter activation in melanoma cells; activation, % at 12.5 µM; AID 588334; hit rate 0.75% among 300,000; SK-MEL-5 TRPM1-promoter luciferase, 24 h; % of positive control, neutral wells = 0;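 active means mean activation of at least 80% with every replicate also reaching 80%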
# TRPM1 prom inh = MITF TRPM1 promoter inhibition in SK-MEL-5 cells. SK-MEL-5 TRPM1 promoter luciferase, 24 h. hit rate 0.83% among 330,000. inhibition, % at 12.5 µM;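 active means mean inhibition across replicates of 60% or more, whatever share of single replicates reaches that level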
# TROY signal inh = TROY signaling inhibition; AID 1347056; hit rate 0.98% among 360,000; inhibition, % at 10 µM; Q293 LMP1-TROYcd NF-kB luciferase reporter, 4 h;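 active means compounds whose plate-normalised and pattern-corrected inhibition of the luciferase reporter signal at the single screening dose is 50% or more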
# LGR2 antag = Drosophila LGR2 receptor signaling inhibition; HEK293 LGR2, CRE-luciferase, bursicon-stimulated, 4 h; inhibition, % at 9.99 µM; hit rate 0.35% among 380,000; AID 720647;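 active means drop in luminescence signal, shown as inhibition above about 50% in the replicate tests, limit read from the data, passing the limit was not always enough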;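 further: agonist challenge used bursicon conditioned medium at about half maximal strength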
# EBV LMP1 NFkB = reduces LMP1-driven NF-kappaB luciferase signal | LMP1-induced NF-kappaB luciferase reporter cells, luminescence | inhibition, % at 12.5 µM | hit rate 0.69% among 350,000; in the data active means inhibition above about 41%
# TWEAK-Fn14 inh = blocks TWEAK-Fn14 interaction in a reporter cell assay; TWEAK-stimulated Fn14 reporter cells, luciferase luminescence, 8 h; inhibition, % at 10 µM; hit rate 2% among 360,000; AID 1159606; in the data active means inhibition above about 50%
# A number is an active result; . = inactive; / = no result given.
SMILES,MITF TRPM1 HTS,TRPM1 prom inh,TROY signal inh,LGR2 antag,EBV LMP1 NFkB,TWEAK-Fn14 inh
Cc1ccc(-n2nnc3ccccc3c2=O)cc1C,86,.,.,/,.,.
Cc1cc(Cl)ccc1OCc1nnc(-c2ccccc2C)o1,115.6,.,.,.,.,.
Cc1ccc(NC(=O)CCN2C(=O)CSC2=O)c(C)c1,.,.,/,/,.,73.9
CN(C)S(=O)(=O)c1ccc(C(=O)Nc2nc(-c3cc4ccccc4o3)cs2)cc1,.,.,51,.,.,.
O=C(CSc1ncccc1-c1nc2ccccc2[nH]1)N1CCN(c2ccccc2F)CC1,.,.,57.4,/,.,70.7
COc1ccc(N(CC(=O)Nc2ccc3c(c2)OCCO3)S(=O)(=O)c2cccnc2)cc1,.,.,.,/,.,57
COCC(=O)N(C)C[C@@H]1Oc2ncc(C3=CCCCC3)cc2C(=O)N([C@@H](C)CO)C[C@H]1C,/,/,/,.,/,/
Cc1ccccc1OCC(=O)N/N=C/c1cccc(Oc2ccc([N+](=O)[O-])cc2[N+](=O)[O-])c1,.,.,.,.,.,63
Cc1ccccc1S(=O)(=O)N1[C@H](C#N)[C@@H](c2ccc(C#CC3CCCCC3)cc2)[C@@H]1CO,/,/,/,.,/,/
CC1CN(S(=O)(=O)c2ccc(NC(=O)c3cc(-c4ccccc4O)n[nH]3)cc2)CC(C)O1 (stereo unspecified),/,.,62,/,.,.
Cc1cn(CCC(=O)Nc2ccc(N3CCOCC3)cc2)c2ccccc12,81,.,.,/,.,.
COc1ccccc1S(=O)(=O)N[C@H]1CC[C@@H](CCNC(=O)C2CCCC2)O[C@@H]1CO,/,/,/,.,/,/
Cc1cccc(NC(=O)NC(C)CCc2ccccc2)c1 (stereo unspecified),.,.,.,.,.,.
O=C1NC(=O)/C(=C/c2ccccc2OCc2ccccc2)S1,.,.,55,.,.,.
CCCNC(=O)N(C)C[C@@H]1Oc2cc(C#CC3CC3)ccc2S(=O)(=O)N([C@@H](C)CO)C[C@@H]1C,/,/,/,.,/,/
COc1ccc(N=CC2=C(O)c3ccccc3C2=O)c(OC)c1,/,76,83,/,57,102
C[C@@H]1CCCCO[C@@H](CN(C)C(=O)Nc2ccccc2)[C@H](C)CN([C@@H](C)CO)C(=O)c2cc(NC(=O)c3ccccc3)ccc2O1,/,/,/,.,/,/
CCc1cc(C(=O)Nc2ncccc2O)sc1C,.,.,.,.,47,.
CN(C)c1ccc(C=c2c3ccccc3n3c2cc(-c2ccccc2)[n+]3C)cc1,.,95,53,91,.,97
CCCc1c(-c2ccccc2OC)ncn1CCc1ccccc1OC,/,/,/,.,/,/
Cc1cccc(N(C(=O)CNC(=O)c2ccco2)C(C(=O)NC2CCCCC2)c2cccnc2)c1 (stereo unspecified),.,.,.,.,.,.
Cc1oc(C(=O)O)cc1COc1ccc2c3c(c(=O)oc2c1C)CCC3,/,.,.,/,.,.
O=C1OCC2=C1C(c1ccc3c(c1)OCO3)c1cc3c(cc1O2)OCO3 (stereo unspecified),.,.,.,.,59,.
CCOc1ccc(S(=O)(=O)N(C)c2ccc(OCC(=O)Nc3nccs3)cc2)cc1,.,.,.,.,.,.
COc1cc2nc(SCc3ccc(C(F)(F)F)cc3)n(Cc3cccs3)c(=N)c2cc1OC,/,.,.,/,.,.
SMILES,MITF TRPM1 HTS,TRPM1 prom inh,TROY signal inh,LGR2 antag,EBV LMP1 NFkB,TWEAK-Fn14 inh
Cc1ccc(C(C[N+](=O)[O-])Sc2ccc(N)cc2)cc1 (stereo unspecified),/,68,.,/,.,.
Clc1ccccc1OCc1nnc(-c2ccccc2)o1,88.2,.,.,.,.,.
O=C(/C=C/c1ccccc1Cl)c1ccc(O)cc1,.,.,.,.,.,.
CC1CN(S(=O)(=O)c2ccc(C(=O)Nc3nc(-c4cc5ccccc5o4)cs3)cc2)CC(C)O1 (stereo unspecified),.,.,.,.,.,67
COc1ccc(C(=O)N2C[C@H]3[C@@H](c4ccccc42)[C@H](CO)N3Cc2ccc3c(c2)OCO3)cc1,/,/,/,.,/,/
Cc1ccccc1Nc1cc2ccccc2c(=O)[nH]1,.,69,.,/,.,.
COC(=O)c1sccc1NC(=O)c1cc(-c2ccc(C)cc2)nc2ccccc12,.,.,.,/,.,98
O=C(C1CCCC1)N1CC(=O)N2[C@H](C1)[C@H](c1ccc(-c3cccnc3)cc1)[C@@H]2CO,/,/,/,.,/,/

# Compound activity: PubChem BioAssay, several laboratories
